Reference: PubChem BioAssay AID602127 (Broad Institute, 2011)
Results with a measured potency or affinity are listed apart. The source made the active and inactive calls.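 Rule for the calls: active = every repeat test judged active, meaning a falling signal with potency within twice the top valid dose; inconclusive = repeat tests disagree on the call; inactive = every repeat test inactive, including signal moving upward.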

target: Cyclin-dependent kinase 2 (Homo sapiens) (UniProt P24941); experiment: CDK2 kinase inhibitors, off-target check, dose response, selectivity assay for Dyrk1A inhibitor project, biochemical, cherry-picked samples (AID 602127); settings: CDK2/cyclin A kinase, ADP-Glo luminescence, 60 min; series mostly up to 10 µM

outcome, inactive:
Cc1noc(NS(=O)(=O)c2ccc(NC(=O)c3oc4ccc(Cl)cc4c3C)cc2)c1C
Brc1ccc(CNc2nccc(-c3ccc4c(c3)OCO4)n2)cc1Br
O=[N+]([O-])c1cc(Nc2nccc(-c3ccc4c(c3)OCO4)n2)cc(C(F)(F)F)c1
Cc1c(-c2ccnc(NCc3ccc(Cl)cc3)n2)sc(=O)n1C
Clc1ccc(CNc2ncncc2-c2ccc3c(c2)OCO3)cc1
c1cncc(CNc2cc(-c3ccc4c(c3)OCO4)ncn2)c1
O=C(Nc1nc(-c2ccncc2)cs1)c1ccco1
Cc1ccc(CNc2ncnc3ccc(-c4ccoc4C)cc23)o1
CCCC(=O)Nc1nc(-c2ccc3c(c2)OCCO3)cs1
Clc1ccc(CNc2cc(-c3ccc4c(c3)OCO4)ncn2)cc1
Clc1cc(Cl)cc(CNc2cc(-c3ccc4c(c3)OCO4)ncn2)c1
COc1ccc(C(=O)c2sc(Nc3ccccc3F)nc2N)cc1
CN(C)S(=O)(=O)c1ccc(NC(=O)c2cc3ccccc3o2)cc1
c1cc(-c2ccc3c(c2)OCO3)nc(Nc2ccc3c(c2)OCO3)n1
O=C(Nc1nc2ccc(Cl)cc2s1)C1CCCO1 (stereo not given)
CCCNc1ncnc2ccc(-c3ccc4c(c3)OCO4)cc12
c1csc(CCNc2ncnc3ccc(-c4ccc5c(c4)OCO5)cc23)c1
Cc1nc(NC(=O)c2ccccc2)sc1-c1csc(NCc2ccco2)n1
Clc1cc(Cl)cc(CNc2ncncc2-c2ccc3c(c2)OCO3)c1
c1nc(NCC2CCCOC2)c2cc(-c3ccc4c(c3)OCO4)ccc2n1 (stereo not given)
Clc1ccc(CNc2nccc(-c3ccc4c(c3)OCO4)n2)cc1Cl
Cc1csc(CN(C)c2ncnc3ccc(-c4ccc5c(c4)OCO5)cc23)n1
Clc1ccc(CNc2ccnc(-c3ccc4[nH]ncc4c3)n2)cc1Cl
CCOC(=O)c1ccc2ncc(C(=O)OCC)c(Nc3ccc(N4CCOCC4)cc3)c2c1
CC1Cc2ccccc2N1c1ncnc2nc[nH]c12 (stereo not given)
CCN1CCN(Cc2ccc(NC(=O)c3ccc(C)c(NC(=O)N4CCNC4=O)c3)cc2C(F)(F)F)CC1
Clc1ccc(Nc2nccc(-c3ccc4c(c3)OCO4)n2)cc1
Cc1noc(CN(C)c2ncnc3ccc(-c4ccc5c(c4)OCO5)cc23)n1
O=C(O)COc1ccc(/C=C/c2nc3ccc([N+](=O)[O-])cc3s2)cc1
COc1cc(C(=O)Nc2cccc(-c3nncn3C)c2)cc(OC)c1OC
